An excerpt weighted towards active compounds, which were near 2.4% of everything screened.
D2 PAM-1 – potentiates the human D2 dopamine receptor allosterically; AID 624464; 0.23% of 360,000 active; P14416; potentiation, % (concentration not given with the values); DiscoveRx D2 beta-arrestin cells, luminescence, 90 min; 100% = 57 uM dopamine signal; in the data active = potentiation above about 50%; inconclusive = mostly about 30% to 49%
Target sequence (P14416 whole entry, looked up): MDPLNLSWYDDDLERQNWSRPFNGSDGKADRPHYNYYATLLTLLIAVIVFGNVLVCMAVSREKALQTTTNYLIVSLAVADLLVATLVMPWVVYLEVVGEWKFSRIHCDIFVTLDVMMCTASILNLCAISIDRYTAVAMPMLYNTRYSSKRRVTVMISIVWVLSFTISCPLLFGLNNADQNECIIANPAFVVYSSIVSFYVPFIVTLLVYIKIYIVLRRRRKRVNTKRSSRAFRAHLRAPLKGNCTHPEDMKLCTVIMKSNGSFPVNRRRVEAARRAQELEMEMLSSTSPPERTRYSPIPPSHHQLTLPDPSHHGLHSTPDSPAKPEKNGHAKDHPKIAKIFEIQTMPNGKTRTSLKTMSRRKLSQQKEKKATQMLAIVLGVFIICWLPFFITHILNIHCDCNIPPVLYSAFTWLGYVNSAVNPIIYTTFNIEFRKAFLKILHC
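PathHunter beta-arrestin assay in DiscoveRx D2 cells. Compounds were added with an EC20 of dopamine (50 nM final) for 90 min at 37 deg C. Luminescence was read 1 h after detection reagent, with 57 uM dopamine as the EC100 control.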
B2AR arrestin – beta2AR (human) beta-arrestin recruitment activity. P07550. beta-arrestin recruitment to beta2AR, cell-based reporter. Potency, µM (highest dose often 46.1 µM), inactives show at the highest dose activation, most hits filed as activators. 0.02% of 330,000 active. AID 492947; active = well fitted activation curve with a large enough effect; inconclusive = small, poorly fitted or top-dose-only effect;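 also: potency is read from the fitted curve at half-maximal effect; 0% = DMSO controls and full agonism = EC100 isoproterenol or metaproterenol; nearly all actives have a fitted effect of over 65% in size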
D2 ag-1 – agonists of human D2 dopamine receptor (beta-arrestin); P14416; DiscoveRx PathHunter D2 beta-arrestin, luminescence, 90 min; 100% = 57 uM dopamine signal; activation, % (no concentration beside the values); 0.084% of 360,000 active; AID 624465; in the data active = activation above about 40%; inconclusive = between about 15% and that limit
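Agonist mode: compounds alone added to overnight-plated D2 PathHunter cells for 90 min at 37 C, with 57 uM final dopamine (EC100) defining full response. Beta-arrestin recruitment detected by chemiluminescent reagent, read after 1 h at ambient temperature.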
D2 PAM-2 – positive allosteric modulators of human D2 dopamine receptor; HEK293 T-REx D2, calcium flux, EC20 dopamine potentiation; AID 485347; P14416; potentiation, % at 10 µM; 0.34% of 340,000 active;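 active = potentiation over 3 SD above the plate norm, cut at about 30% in these data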; also: 0% is about no effect
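Calcium flux readout, no-wash dye, 1 read/s. Inducible HEK293 Trex D2 line, overnight 30 C. Compound alone 180 s (agonist flags), then EC20 dopamine, another 180 s to score potentiation.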
D2 antag – antagonizes the human D2 dopamine receptor. inhibition, % at 10 µM. 2% of 340,000 active. P14416. HEK293 TREx D2 cells, calcium flux, dopamine EC80; in the data active = inhibition above about 30%; inactive = below that, where a call was filed; also: 0% is about no effect
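Compounds are added to dye-loaded, induced HEK293 T-REx cells coupled to calcium release via D2; after a 3 min kinetic read an EC80 dopamine stimulus is given and fluorescence is recorded for 3 more min.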
D2 ag-2 – activates the human D2 dopamine receptor. P14416. HEK293 T-REx D2 cells, calcium flux agonist mode. activation, % at 2 µM. 0.53% of 340,000 active;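 active = activation over 3 SD above normal in the single-dose calcium agonist read, cut at about 30% in these data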; also: 0% is about no effect
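Agonism scored from kinetic calcium signal (1 read/sec, 180 s) following compound pin transfer, after a 10 s baseline. Cells: HEK293 Trex line expressing inducible D2 receptor coupled to calcium, dye-loaded after overnight culture at 30 C.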
Numbers without * were called inactive.

For O=C(CSc1nc(C2CCCCC2)nc2ccccc12)NCc1ccco1 the results were D2 PAM-1 -2.5, B2AR arrestin -0.2%, D2 ag-1 -3.0, D2 PAM-2 -9.7, D2 antag 66.7* and D2 ag-2 -0.7.
For CC(=O)c1cc2c(cc1N/C(=N/S(=O)(=O)c1ccccc1)c1ccc(Cl)cc1)OCO2 the results were D2 PAM-1 -10.8, B2AR arrestin -0.5%, D2 ag-1 -1.0, D2 PAM-2 11.0, D2 antag 6.5 and D2 ag-2 -1.7.
O=C(c1cc(F)ccc1F)C1CCCN(C(=O)CCN2CCCCO2)C1 (stereo not drawn) was read as D2 PAM-1 -4.5, B2AR arrestin -1.2%, D2 ag-1 -0.3, D2 PAM-2 1.6, D2 antag 31.7* and D2 ag-2 0.5.
CC1CCCN(S(=O)(=O)c2ccc3c(c2)CCN3C(=O)C2CCC2)C1 (stereo not drawn) was read as D2 PAM-1 11.1, B2AR arrestin -0.1%, D2 ag-1 -1.2, D2 PAM-2 10.3, D2 antag 7.7 and D2 ag-2 -0.1.
Cc1ccc(NC(=O)Cn2ccsc2=N)cc1S(=O)(=O)N(C)C was read as D2 PAM-1 -14.8, B2AR arrestin 0.0%, D2 ag-1 -3.1, D2 PAM-2 -24.0, D2 antag 35.5* and D2 ag-2 -0.3.
Screening Nc1c(C(=O)c2ccccc2)sc2nsc(SCCN3CCCC3)c12 returned D2 PAM-1 -14.7, B2AR arrestin -1.0%, D2 ag-1 -1.6, D2 PAM-2 -14.4, D2 antag 9.2 and D2 ag-2 37.1*.
Screening CCc1nnc(NC(=O)COc2ccc(N(C)S(=O)(=O)c3ccc(C)cc3)cc2)s1 returned D2 PAM-1 -12.9, B2AR arrestin -0.1%, D2 ag-1 -11.8, D2 PAM-2 -7.7, D2 antag 39.9* and D2 ag-2 11.6.
`CCN(C(=O)N(CC)c1ccccc1)c1ccccc1` gave D2 PAM-1 -0.3, B2AR arrestin -1.8%, D2 ag-1 4.8, D2 PAM-2 -9.6, D2 antag 42.5* and D2 ag-2 -0.5.
For COc1ccccc1N1CCN(CCOc2c(OC)cccc2OC)CC1 the results were D2 PAM-1 -36.5, B2AR arrestin 0.3%, D2 ag-1 -4.2, D2 PAM-2 -20.8, D2 antag 97.5* and D2 ag-2 -0.3.
`CN(/C(=N\S(=O)(=O)c1ccccc1)C(F)(F)F)c1ccccc1` gave D2 PAM-1 -0.3, B2AR arrestin -0.1%, D2 ag-1 -4.6, D2 PAM-2 -2.6, D2 antag 2.1 and D2 ag-2 0.1.
`Cc1cccc(OCC(=O)NNS(=O)(=O)c2ccccc2F)c1` gave D2 PAM-1 -4.8, B2AR arrestin -0.3%, D2 ag-1 -3.8, D2 antag -2.2 and D2 ag-2 2.9.
Screening COc1ccc(NC(=O)c2cc3c(=O)n4ccccc4nc3n2C)cc1OC returned D2 PAM-1 2.4, B2AR arrestin 0.2%, D2 ag-1 3.6, D2 PAM-2 34.7*, D2 antag -8.5 and D2 ag-2 -0.5.
`CCOCc1cc(=O)[nH]c(SC)n1` gave D2 PAM-1 -34.6, B2AR arrestin 3.6%, D2 ag-1 2.9, D2 PAM-2 -12.8, D2 antag 30.3* and D2 ag-2 -0.6.
`Cc1ccc(/C=N/n2cnc3sc(C)c(C)c3c2=O)o1` gave D2 PAM-1 -5.4, B2AR arrestin -0.2%, D2 ag-1 -1.7, D2 PAM-2 47.3*, D2 antag -4.5 and D2 ag-2 -0.2.
`O=c1ccnc(S/C=C/c2ccccc2)[nH]1` gave D2 PAM-1 -3.0, B2AR arrestin 0.5%, D2 ag-1 -0.8, D2 PAM-2 -0.7, D2 antag -6.8 and D2 ag-2 0.2.
CC(=O)Nc1ccc(C(=O)OC2CCCCC2=O)cc1 (stereo not drawn) was read as D2 PAM-1 -7.2, B2AR arrestin -0.8%, D2 ag-1 1.0, D2 PAM-2 1.7, D2 antag 1.6 and D2 ag-2 -0.6.
CC(C)(C)SCCNC(=O)CN(c1ccc(F)cc1)S(=O)(=O)c1ccccc1 was read as D2 PAM-1 -6.3, B2AR arrestin -0.1%, D2 ag-1 4.0, D2 PAM-2 -2.3, D2 antag 3.0 and D2 ag-2 0.6.
Cc1ccccc1Cn1c(C(=O)OC(C)C)cc2c1ccn2C was read as D2 PAM-1 -8.8, B2AR arrestin -1.0%, D2 ag-1 -3.7, D2 PAM-2 -7.2, D2 antag -11.2 and D2 ag-2 1.2.
Screening CCCN(Cc1cc2cccc(C)c2[nH]c1=O)C(=O)c1cccc(Cl)c1 returned D2 PAM-2 5.7 and D2 ag-2 -0.3.
Cc1cccc(CCNC(=O)C2CCN(S(=O)(=O)c3c(C)nn(C)c3C)CC2)c1 was read as D2 PAM-1 8.6, B2AR arrestin 0.1%, D2 ag-1 -1.7, D2 PAM-2 -11.1, D2 antag 32.3* and D2 ag-2 0.0.
COc1ccc(NC(=O)CN(C)C(=O)Cc2ccc3c(c2)OCCO3)cc1 was read as D2 PAM-1 4.2, B2AR arrestin 0.8%, D2 ag-1 2.1, D2 PAM-2 -0.1, D2 antag -32.2 and D2 ag-2 0.7.
For CCC1(c2ccc(Cl)cc2)NC(=O)N(Cc2ccc(C(=O)OC)cc2)C1=O (stereo not drawn) the results were D2 PAM-1 6.6, B2AR arrestin 0.5%, D2 ag-1 0.8, D2 PAM-2 34.7*, D2 antag 4.0 and D2 ag-2 1.5.
`COc1ccc(C(=O)/C=C2\Sc3ccccc3N2C)cc1` gave D2 PAM-1 -12.5, B2AR arrestin -0.2%, D2 ag-1 -8.0, D2 PAM-2 -1.2, D2 antag 40.5* and D2 ag-2 -0.8.
Screening CC(C)(C)C(=O)NC1CCN(S(C)(=O)=O)CC1 returned D2 PAM-1 -9.6, B2AR arrestin 0.4%, D2 ag-1 0.2, D2 PAM-2 3.2, D2 antag -1.0 and D2 ag-2 0.4.
`CC(=O)c1sc2nsc(SCCN3CCCCC3)c2c1N` gave D2 PAM-1 -14.3, B2AR arrestin 0.7%, D2 ag-1 1.9, D2 PAM-2 -3.3, D2 antag -14.4 and D2 ag-2 4.6.
For OCCN1CCN(c2nc(NCc3ccco3)c3ccccc3n2)CC1 the results were D2 PAM-1 -16.1, B2AR arrestin -0.2%, D2 ag-1 -2.0, D2 PAM-2 -25.2, D2 antag 27.5 and D2 ag-2 -0.3.
Cn1c(CN2CCCCC2)c(C#N)c2ccccc21 was read as D2 PAM-1 -21.7, B2AR arrestin 0.6%, D2 ag-1 -3.9, D2 PAM-2 -22.9, D2 antag 45.6* and D2 ag-2 -0.8.
Screening Cc1[nH]c2ccccc2c1CCNS(=O)(=O)c1ccc(S(N)(=O)=O)cc1 returned D2 PAM-1 -6.3, B2AR arrestin -0.2%, D2 ag-1 -4.1, D2 PAM-2 -15.8, D2 antag 54.8* and D2 ag-2 6.3.
